A selection: hits, their analogues and other compounds. The true share with any hit is near 1.6%.
B2AR ag: human beta-2 adrenergic receptor agonism by FAP; actives 0.43% (n = 340,000); response, % (test concentration not listed); Am2.2-beta2AR cells, FAP receptor internalization, flow cytometry;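 active means response above a set limit, near 3 SD of response in nonfluorescent compounds, cut at about 42% in these data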
Target sequence (P07550 whole entry, looked up): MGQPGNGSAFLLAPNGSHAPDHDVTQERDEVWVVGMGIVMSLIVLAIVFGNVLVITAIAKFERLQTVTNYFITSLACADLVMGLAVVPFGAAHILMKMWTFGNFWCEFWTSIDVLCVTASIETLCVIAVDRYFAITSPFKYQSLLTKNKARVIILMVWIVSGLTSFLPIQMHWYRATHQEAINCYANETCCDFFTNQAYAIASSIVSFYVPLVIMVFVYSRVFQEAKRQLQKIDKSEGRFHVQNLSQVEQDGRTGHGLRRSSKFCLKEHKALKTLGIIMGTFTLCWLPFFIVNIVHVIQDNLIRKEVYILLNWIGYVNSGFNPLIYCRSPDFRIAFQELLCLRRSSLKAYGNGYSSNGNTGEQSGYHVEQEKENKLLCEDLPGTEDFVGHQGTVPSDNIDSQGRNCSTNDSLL
Bfl-1 A1 inh: inhibitors of the anti-apoptotic protein A1, read as caspase activation; MEF A1-2A-BIM cells, Caspase-Glo 3/7 luminescence, 3 h; percent of clofoctol response, vehicle zero; caspase activation, % (concentration not given with the values); actives 0.066% (n = 330,000);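 active means over half of replicate activation scores above 10%, or exactly half above 10 with the replicate mean above 10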
DYRK1A inh: inhibitors of rat Dyrk1A kinase; inhibition, % at 12.5 µM; ADP-Glo luminescence, NFATc1 peptide; actives 0.43% (n = 310,000); Q63470; in the data active means inhibition above about 50%
dFosB act: mouse delta FosB homodimer activation | P13346 | purified delta FosB, TAMRA-CDK5 oligo fluorescence polarization; percent of positive-control signal above neutral wells | activation, % at 25 µM | actives 0.99% (n = 340,000) | AID 493131;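 active means mean activation above about 17%, with every replicate also reaching it, limit read from the data, passing the limit was not always enough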
Of the large screens only hits and unclear results are named; the others gave an inactive call; ! = not active in a repeat.

CCOC(=O)C1=C(C)N(c2ccccc2)C(=O)/C1=C\c1cccs1	B2AR ag 91
CC(C)C(C)(C#N)NC(=O)COC(=O)C1CCN(S(=O)(=O)c2ccc3c(c2)OCCO3)CC1 (stereo not drawn)	none (no result: Bfl-1 A1 inh)
CC1=NNC(=O)/C1=C\c1cn(-c2ccccc2)nc1-c1ccc(Cl)cc1	B2AR ag 108, Bfl-1 A1 inh 41
Cc1ccc(CNS(=O)(=O)c2ccc(C(F)(F)F)cc2)n1C	none (no result: DYRK1A inh)
CCOC(=O)c1[nH]c2ccc(Cl)cc2c1-c1ccccc1	none
O=C(/C=C/c1cccc(Cl)c1)c1ccc([N+](=O)[O-])o1	B2AR ag 66
COc1ccc(CS(=O)(=O)/C(Cl)=C(/Cl)C(=O)Nc2ccc(OC)nc2)cc1	B2AR ag 48
O=c1[nH]c(=S)[nH]c2scc(-c3ccc(Br)cc3)c12	none
O=C(c1ccc2c(c1)[nH]c(=S)n1c3ccccc3nc21)N1CCN(c2ncccn2)CC1	B2AR ag 62
Cc1ccc(/C=c2/sc3n(c2=O)CCCN=3)o1	none
Cc1ccc(C)c(NC(=O)CSc2nnc(-c3ccccc3C)o2)c1	none
Cc1c(O[C@@H]2O[C@H](CO)[C@@H](O)[C@H](O)[C@H]2O)c(CO)c(O[C@@H]2O[C@H](CO)[C@@H](O)[C@H](O)[C@H]2O)c2c1O[C@@H](c1ccccc1)C[C@@H]2O	none
O=C(N=c1ccn(-c2nc3ccccc3nc2NS(=O)(=O)c2ccc(Cl)cc2)cc1)c1ccccc1Cl	none (no result: B2AR ag, DYRK1A inh, dFosB act)
c1cncc(-c2ccc3ncnc(NCc4cccs4)c3c2)c1	none
COc1ccc(C2=Nn3c(nnc3-c3ccncc3)SC2)cc1OC	dFosB act 88
COc1ccc(CNCCC(c2ccc(F)cc2)c2ccc(OC(C)C)cc2)cc1OC (stereo not drawn)	none
CCC(C)[C@H]1CNCCN1CC1(c2ccccc2)CC1 (stereo partly drawn)	none
COC(=O)/C=C\C(C#N)(C#N)N=Cc1ccc(OC)cc1	B2AR ag 47 (no result: Bfl-1 A1 inh, DYRK1A inh)
Nc1ccc(N(c2ccccc2)c2ccc(N)cc2)cc1	dFosB act 23
COc1ccc(N(CC(=O)NCCSCc2ccco2)S(=O)(=O)c2ccccc2)cc1Cl	none
NS(=O)(=O)c1ccc(NC(=O)COc2ncnc3c2cnn3-c2ccccc2)cc1	dFosB act 21
O=C(CSc1ccccc1)Nc1ccc(-c2nc3ccccc3[nH]2)cc1	none
OC(COc1ccc(F)cc1Cl)CN1CCC(Cc2ccccc2)CC1 (stereo not drawn)	DYRK1A inh 51
CC(=O)Oc1ccccc1C(=O)C=Cc1cccc([N+](=O)[O-])c1	B2AR ag 65 (no result: Bfl-1 A1 inh)
COc1cc(N=Nc2cccc(S(N)(=O)=O)c2)c2ccccc2c1N	DYRK1A inh 58
COc1ccc(CC(=O)Nc2cc(S(C)(=O)=O)ccc2Cl)cc1S(=O)(=O)N1CCOCC1	none (no result: Bfl-1 A1 inh)
CCn1c(=S)sc2c(=O)n(CC(=O)Nc3cccc(OC)c3)c(C)nc21	none
CC(Sc1nnc(-c2ccccc2F)n1C1CC1)C(=O)NC(N)=O (stereo not drawn)	none
COc1ncnc2c1oc1nc(CC(C)C)c3c(c12)CCCC3	none (no result: Bfl-1 A1 inh)
Cc1ccc(Cl)cc1NC1=C/C(=N\S(=O)(=O)c2cccs2)c2ccccc2C1=O	B2AR ag 45!
COC(=O)c1cc(OC)c(OC)cc1NC(=O)c1ccc(OC)c(OC)c1	dFosB act 19
CCCCCCC(=O)Nc1nc(C)c(-c2csc(Nc3ccc(Cl)cc3)n2)s1	DYRK1A inh 57
C#CCOCCOCCOCCNc1nc(N2CCN(C(=O)CCCCCCCCCCNC(=O)Cn3cc(C[C@@H](C)O)nn3)CC2)nc(N2CCN(C(=O)CCCCCCCCCCNC(=O)[C@@H]([C@H](C)CC)n3cc(CCCCCN)nn3)CC2)n1	B2AR ag 95, Bfl-1 A1 inh inconclusive
Cc1ccc2c(c1)N(C)/C(=C/c1cccc[n+]1C)S2	dFosB act 18
CCOC(=O)c1ccc2ncc(C(=O)OCC)c(NCCN3CCOCC3)c2c1	none
Cc1cc(C)c2nc(N(CCCN(C)C)C(=O)c3ccc4c(c3)OCCO4)sc2c1	dFosB act 31
O=C(Oc1cccc(/C=N/Nc2nc(N3CCOCC3)nc(N3CCOCC3)n2)c1)c1ccco1	none
CCn1c2ccccc2c2cc(/C=N/n3cnnc3)ccc21	none
COc1ccc(NC(=O)C(=O)N/N=C\c2ccc(CNC(=O)C(=O)Nc3ccc(C)c(C)c3)o2)c(OC)c1	Bfl-1 A1 inh 24 (no result: B2AR ag, DYRK1A inh, dFosB act)
CN(C)c1nc(Oc2ccc(N)cc2)nc(N(C)C)n1	B2AR ag 77
O=C(NNS(=O)(=O)c1ccccc1)c1csc(-c2cccnc2)n1	none
C=CS(=O)(=O)c1ccc(Oc2ccc(S(=O)(=O)C=C)cc2)cc1	B2AR ag 42
CN(C)C=NC(=O)c1[nH]c2ccc(Cl)cc2c1-c1ccccc1	B2AR ag 49

Bioassay records: PubChem, several laboratories
